Bioassay records: PubChem BioAssay, National Center for Advancing Translational Sciences (NCATS)
Pol iota inh = DNA polymerase iota (human) inhibition; Q9UNA4; Pol iota fluorescent replication assay, 10 min; Potency, µM (top dose mostly 115 µM), for inactives: at the top dose activity, negative = inhibition, hits mostly inhibitors; 390,000 tested, 1% active; AID 588590; also: potency is read from the fitted curve at half-maximal effect
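Pol iota at 10 nM preincubated 15 min with compounds at room temperature; reaction started with fluorescent substrate, 50 nM final. Fluorescence read kinetically at 0 and 10 min; buffer-only wells as negative control.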
PI5P4Ka inh = PI5P4K alpha (human) kinase inhibition | P48426 | PI5P4Kalpha enzyme, ADP-Glo luminescence, 60 min; hits give low values | max response, % | 330,000 tested, 1.2% active; active = max response of -50% or lower; inconclusive = between -30% and -50%; inactive = -30% or higher; also: value at the top dose of about 77 µM; % is scaled to controls: 0 for no effect and ±100 for the full control effect
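ADP-Glo luminescence end-point read after a 60 min room-temperature kinase reaction of PI5P4Kalpha plus substrate, initiated with ATP at 5 microM final. Buffer: 0.038 M HEPES pH 7.4, EGTA, 0.1% CHAPS, 5% DMSO.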
POLB inh = inhibitors of human DNA polymerase beta; Potency, µM (series often up to 114 µM), for inactives: at the highest dose activity change, negative = inhibition, most hits filed as inhibitors; P06746; Pol beta primer extension/strand displacement, fluorescence kinetic; 340,000 tested, 1.3% active; also: potency is read from the fitted curve at half-maximal effect; % is scaled to controls: 0 for no effect and ±100 for the full control effect
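Values derive from four-parameter Hill fits of normalized kinetic data: reads at 0 and 10 min following addition of 50 nM substrate to 10 nM Pol beta preincubated 15 min with compound.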
Pol eta inh = DNA polymerase eta (human) inhibition; Q9Y253; recombinant Pol eta, fluorescent DNA replication assay; Potency, µM (doses to about 114 µM), inactives show at the highest dose activity change, negative = inhibition, most hits filed as inhibitors; 390,000 tested, 1.2% active; AID 588591; also: potency is read from the fitted curve at half-maximal effect; % is scaled to controls: 0 for no effect and ±100 for the full control effect
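Pol eta (10 nM) was preincubated with compounds for 15 min at room temperature, after which fluorescent replication substrate (50 nM final) was added to start the reaction. Fluorescence was read kinetically at 0 and 10 min.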
FEN1 inhibitor = blocks human flap endonuclease 1 | Recombinant FEN1 flap cleavage, fluorescence, 15 min | Potency, µM (top dose mostly 114 µM), for inactives: at the top dose activity change, negative = inhibition, actives largely listed as inhibitors | 390,000 tested, 0.35% active; also: potency is read from the fitted curve at half-maximal effect; % is scaled to controls: 0 for no effect and ±100 for the full control effect; nearly all actives have a fitted effect of over 65% in size
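Potency values derive from four-parameter Hill fits of normalized qHTS data. The reaction used 10 nM FEN1 preincubated 15 min at room temperature with compound, then 50 nM DNA substrate, read at 0 and 15 min.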
POLK inh = inhibitors of human DNA polymerase kappa; Q9UBT6; Potency, µM (titrated, usually from 107 µM), for the others: at the highest dose activity, negative = inhibition, hits mostly inhibitors; 400,000 tested, 0.53% active; purified Pol kappa, fluorescent DNA synthesis assay, 10 min; also: potency is read from the fitted curve at half-maximal effect; % is scaled to controls: 0 for no effect and ±100 for the full control effect
Target sequence (Q9UBT6 whole entry, looked up): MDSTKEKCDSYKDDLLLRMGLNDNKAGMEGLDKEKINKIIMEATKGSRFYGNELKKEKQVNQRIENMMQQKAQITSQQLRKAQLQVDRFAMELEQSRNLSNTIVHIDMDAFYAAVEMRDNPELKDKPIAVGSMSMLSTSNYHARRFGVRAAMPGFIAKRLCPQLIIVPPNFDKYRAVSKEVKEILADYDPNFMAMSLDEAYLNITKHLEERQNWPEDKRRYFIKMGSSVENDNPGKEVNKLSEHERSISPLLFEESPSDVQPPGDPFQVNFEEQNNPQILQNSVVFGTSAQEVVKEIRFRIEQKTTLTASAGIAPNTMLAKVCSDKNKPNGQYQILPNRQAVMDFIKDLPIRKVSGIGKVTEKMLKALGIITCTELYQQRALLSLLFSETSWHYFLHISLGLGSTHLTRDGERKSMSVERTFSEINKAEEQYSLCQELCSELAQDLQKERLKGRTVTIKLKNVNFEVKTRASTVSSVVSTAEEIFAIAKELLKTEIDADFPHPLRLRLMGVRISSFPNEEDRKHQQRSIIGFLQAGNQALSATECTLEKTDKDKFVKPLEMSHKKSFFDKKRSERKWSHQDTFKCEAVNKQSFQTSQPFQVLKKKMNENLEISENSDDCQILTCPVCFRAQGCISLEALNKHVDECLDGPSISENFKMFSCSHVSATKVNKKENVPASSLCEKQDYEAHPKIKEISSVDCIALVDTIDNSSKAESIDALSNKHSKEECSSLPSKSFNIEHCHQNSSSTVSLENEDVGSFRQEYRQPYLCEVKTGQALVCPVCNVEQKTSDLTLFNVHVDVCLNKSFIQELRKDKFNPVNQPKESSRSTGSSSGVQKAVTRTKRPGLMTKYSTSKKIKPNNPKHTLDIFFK
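Enzyme at 10 nM met test compounds for 15 min at room temperature. Substrate addition (50 nM final) began the reaction, which was monitored by fluorescence at 0 and 10 min.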
* marks the source's active call; other numbers are inactive results; u = inconclusive; x = no result shown; ! = a repeat was not active; [ ] = dose if it differs, or a comment. The list is not random: actives were taken first. Their share in the collection is about 2.8%. Unless noted, calls follow the shape of the dose curve; as a rule, active = well fitted curve in the direction sought with a large enough effect; inconclusive = small, poorly fitted or top-dose-only effect, or another doubt; inactive = no such curve, though single readings can be large; an effect the other way counts as inactive or inconclusive.

SMILES	Pol iota inh	PI5P4Ka inh	POLB inh	Pol eta inh	FEN1 inhibitor	POLK inh
COc1ccc(NS(=O)(=O)c2ccc3c(c2)oc(=O)n3C)cc1Cl	u	0	0%	-5%	14%	-15%
O=C(/C=C/c1c[nH]c2ccccc12)c1c(O)n(CCc2ccccc2)c(=O)[nH]c1=O	10%	-56*	3%	-12%	-19%	-11%
O=C(N/N=C/c1c(O)n(C2CC2)c(=S)[nH]c1=O)c1ccccc1O	102%	-58*	16%	2%	-9%	-22%
Cc1ccc(-c2nnc(C)c(N3CCCC3)n2)cc1	48%	3	-5%	-20%	9%	3%
COc1ccc(CCNc2nc3c(c(=O)n(C)c(=O)n3C)n2Cc2ccc(F)cc2)cc1OC	31%	x	3%	-21%	1%	-6%
CN(C)c1c([N+](=O)[O-])cc(N2C(=O)C=CC2=O)cc1[N+](=O)[O-]	u	-86*	x	-17%	-1%	-37%
COc1ccc2[nH]c3c(c2c1)CCN=C3C	-14%	-11	x	-8%	50µM*	-16%
COC1CC2C=C(C)C=CC=CC(=O)NC(c3ccccc3)CC=CCCC(O)CC(=O)C2=C1O (centres undefined)	x	-84*	x	x	x	x
O=C1NC(=S)NC(=O)C1=Cc1ccc(OCC(=O)N2CCCC2)cc1	u	-54*	50µM*	u	-16%	-34%
CN1C(=O)NC(=O)/C(=C\C=C\c2ccccc2[N+](=O)[O-])C1=O	14µM*	u	-1%	u	u	-11%
O=C1NC(=S)N(c2ccc(Cl)cc2)C(=O)/C1=C/N1CCN(C(=O)c2ccco2)CC1	u	-23	-2%	-13%	3%	-4%
CCOC(=O)CCCc1cc[c]([Sb](=[O])([OH])[OH])cc1	1µM*	x	x	x	3.5µM*	0.71µM*
O=C1CC=C2C3CC4N(CCC45c4cc(O)c(O)cc4N1C25)CC3=CCBr (centres undefined)	40µM*	-70*	x	u	u	u
CCOc1ccc(C=C2C(=O)NC(=S)NC2=O)cc1OCC	u	u	x	4%	2%	-12%
[Hg+][c]1ccccc1	14µM*	x	x	x	10µM*	2%[19.4 µM]
O=C(O)CSCC(=O)N(Cc1ccccc1)c1nc(-c2ccccc2)c(-c2ccccc2)s1	50µM*	18	50µM*	u	u	u
C=C1CC[C@H](O)C/C1=C/C=C1\CCC[C@]2(C)[C@H]1CC[C@H]2[C@@H](C)CCCC(C)C	x	x	x	x	x	-9%[12 µM]
Cc1cc(N2CCCCC2)nc2ccc(NC(=O)/C=C/c3ccc(OC(C)C)cc3)cc12	12%	x	30%	-16%	-18%	-2%
Cc1oc2ccc(O)c(CN3CCCCCC3)c2c1C(=O)Nc1cccc(Cl)c1C	-4%	x	-9%	u	2%	-14%
c1ccc(-c2nc(N3CCOCC3)s[n+]2-c2ccccc2)cc1	25%	-67*	30%	-10%	6%	3%
O=C1NC(=O)N(CCc2ccc(F)cc2)C(=O)/C1=C\C=C\c1ccccc1	3.2µM*	-4	-1%	-11%	0%	-11%
O=C1C=C2C=CC3C[C@@]2(O1)C1CCCCN31 (some centres undefined)	x	x	x	x	x	6%[19.4 µM]
Cc1cc(C)cc(N2C(=O)NC(=O)/C(=C/c3cccn3-c3ccc(Cl)cc3)C2=O)c1	u	-26	12%	79µM*	0%	-5%
O=C(C1CCCN(Cc2ccc(Cl)cc2)C1)N1CCCCC1 (centres undefined)	41%	1	4%	-22%	-4%	-12%
O=C1CC2OCC=C3CN4CCC56c7cc([N+](=O)[O-])ccc7N1C5C2C3CC46 (centres undefined)	8%	-7	6%	-17%	2%	0%
O=[N+]([O-])c1cc(O)c(O)c([N+](=O)[O-])c1	u	-23	5%[57.1 µM]	u	-5%	16µM*!
CC(C)(CO)CNC1CCCN(C2Cc3ccccc3C2)C1 (centres undefined)	40%	2	43%	-16%	1%	-10%
CCCCC/C=C\C/C=C\C/C=C\C/C=C\CCCC(=O)NCCCC(=O)O	x	x	x	x	x	14µM*
